About 2,000 (36%) of roughly 5,500 compounds were called active. About 18% were inconclusive and are not listed. Rule as the data show it: active = normalized growth mostly below about 0.91 (no sharp cut-off); inconclusive = no clear call, values can overlap the other calls; inactive = mostly above about 0.92. Some of the results follow.
Assay: chemical genetic growth profiling, strain panel (AID 1159580);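 also: tested at 20 µM; growth read once vehicle control cultures reached saturation at 30 °C; 1 = growth at the plate median or of vehicle wells; lower values mean less growth of the strain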
Settings: growth OD

Measured: normalized growth

O=C(O)c1c2ccccc2cc2ccccc12
inactive: S. cerevisiae deletion strains, locus YJR043C, strain POL32, stronger effect = lower value 1.04 | S. cerevisiae deletion strains, locus YJR075W, strain HOC1, stronger effect = lower value 1.01 | S. cerevisiae deletion strains, locus YKL009W, strain mrt4, stronger effect = lower value 0.989 | S. cerevisiae deletion strains, locus YKL068W, stronger effect = lower value 0.971 | S. cerevisiae deletion strains, locus YKL085W, strain MDH1 (second series), stronger effect = lower value 0.958 | S. cerevisiae deletion strains, locus YKL085W, strain MDH1, stronger effect = lower value 0.958 | S. cerevisiae deletion strains, locus YKL160W, strain elf1, stronger effect = lower value 0.991 | S. cerevisiae deletion strains, locus YKL190W, strain CNB1, stronger effect = lower value 1.02 | S. cerevisiae deletion strains, locus YKR001C, strain vps1, stronger effect = lower value 0.981 | S. cerevisiae deletion strains, locus YKR026C, strain gcn3, stronger effect = lower value 1 | S. cerevisiae deletion strains, locus YKR091W, strain srl3, stronger effect = lower value 0.986 | S. cerevisiae deletion strains, locus YLL001W, strain dnm1, stronger effect = lower value 1 | S. cerevisiae deletion strains, locus YLL026W, stronger effect = lower value 0.996 | S. cerevisiae deletion strains, locus YLL041C, strain sdh2, stronger effect = lower value 0.992 | S. cerevisiae deletion strains, locus YLR027C, strain aat2, stronger effect = lower value 0.999 | S. cerevisiae deletion strains, locus YLR039C, strain RIC1, stronger effect = lower value 1.04 | S. cerevisiae deletion strains, locus YLR058C, strain SHM2, stronger effect = lower value 1.02 | S. cerevisiae deletion strains, locus YLR102C, strain apc9, stronger effect = lower value 0.983 | S. cerevisiae deletion strains, locus YLR221C, strain rsa3, stronger effect = lower value 0.973 | S. cerevisiae deletion strains, locus YLR258W, strain gsy2, stronger effect = lower value 0.992 | S. cerevisiae deletion strains, locus YLR262C, strain YPT6 (second series), stronger effect = lower value 0.976 | S. cerevisiae deletion strains, locus YLR262C, strain YPT6, stronger effect = lower value 1.03 | S. cerevisiae deletion strains, locus YLR268W, strain sec22, stronger effect = lower value 0.986 | S. cerevisiae deletion strains, locus YLR320W, strain mms22, stronger effect = lower value 1 | S. cerevisiae deletion strains, locus YLR330W, strain CHS5, stronger effect = lower value 1.02 | S. cerevisiae deletion strains, locus YLR342W, strain FKS1 (second series), stronger effect = lower value 0.971 | S. cerevisiae deletion strains, locus YLR342W, strain FKS1, stronger effect = lower value 1 | S. cerevisiae deletion strains, locus YLR357W, strain rsc2, stronger effect = lower value 1.06 | S. cerevisiae deletion strains, locus YLR370C, strain arc18, stronger effect = lower value 0.998 | S. cerevisiae deletion strains, locus YLR371W, strain rom2, stronger effect = lower value 0.992 | S. cerevisiae deletion strains, locus YLR384C, strain iki3, stronger effect = lower value 0.992 | S. cerevisiae deletion strains, locus YLR418C, strain cdc73, stronger effect = lower value 0.96 | S. cerevisiae deletion strains, locus YML016C, strain PPZ1, stronger effect = lower value 1.01 | S. cerevisiae deletion strains, locus YML032C, strain rad52, stronger effect = lower value 0.954 | S. cerevisiae deletion strains, locus YML120C, strain ndi1, stronger effect = lower value 0.965 | S. cerevisiae deletion strains, locus YML124C, strain tub3, stronger effect = lower value 0.985 | S. cerevisiae deletion strains, locus YMR058W, strain fet3, stronger effect = lower value 1.01 | S. cerevisiae deletion strains, locus YMR078C, strain ctf18, stronger effect = lower value 0.974 | S. cerevisiae deletion strains, locus YMR125W, strain sto1, stronger effect = lower value 1.03 | S. cerevisiae deletion strains, locus YMR129W, stronger effect = lower value 0.987 | S. cerevisiae deletion strains, locus YMR205C, strain PFK2, stronger effect = lower value 1.01 | S. cerevisiae deletion strains, locus YMR223W, strain ubp8, stronger effect = lower value 0.962 | S. cerevisiae deletion strains, locus YMR231W, strain pep5, stronger effect = lower value 0.979 | S. cerevisiae deletion strains, locus YMR263W, strain SAP30, stronger effect = lower value 1.02 | S. cerevisiae deletion strains, locus YMR307W, strain GAS1, stronger effect = lower value 1.13 | S. cerevisiae deletion strains, locus YNL067W, strain RPL9B, stronger effect = lower value 1.02 | S. cerevisiae deletion strains, locus YNL071W, strain lat1, stronger effect = lower value 0.948 | S. cerevisiae deletion strains, locus YNL128W, strain TEP1, stronger effect = lower value 1.02 | S. cerevisiae deletion strains, locus YNL153C, strain GIM3, stronger effect = lower value 1.02 | S. cerevisiae deletion strains, locus YNL209W, strain ssb2, stronger effect = lower value 1 | S. cerevisiae deletion strains, locus YNL233W, strain BNI4, stronger effect = lower value 1.02 | S. cerevisiae deletion strains, locus YNL248C, strain rpa49, stronger effect = lower value 0.993 | S. cerevisiae deletion strains, locus YNL250W, strain rad50, stronger effect = lower value 0.965 | S. cerevisiae deletion strains, locus YNL271C, strain bni1, stronger effect = lower value 0.949 | S. cerevisiae deletion strains, locus YNL298W, strain CLA4, stronger effect = lower value 0.948 | S. cerevisiae deletion strains, locus YNL307C, strain MCK1, stronger effect = lower value 0.969 | S. cerevisiae deletion strains, locus YNL322C, strain KRE1 (second series), stronger effect = lower value 0.998 | S. cerevisiae deletion strains, locus YNL322C, strain KRE1, stronger effect = lower value 1.02 | S. cerevisiae deletion strains, locus YNR049C, strain mso1, stronger effect = lower value 1.01 | S. cerevisiae deletion strains, locus YNR052C, strain pop2, stronger effect = lower value 0.982 | S. cerevisiae deletion strains, locus YOL006C, strain TOP1, stronger effect = lower value 0.989 | S. cerevisiae deletion strains, locus YOL012C, strain htz1 0.952 | S. cerevisiae deletion strains, locus YOL147C, strain pex11, stronger effect = lower value 0.986 | S. cerevisiae deletion strains, locus YOR001W, strain rrp6, stronger effect = lower value 0.957 | S. cerevisiae deletion strains, locus YOR061W, strain CKA2, stronger effect = lower value 1.01 | S. cerevisiae deletion strains, locus YOR069W, strain VPS5, stronger effect = lower value 1.01 | S. cerevisiae deletion strains, locus YOR070C, strain gyp1, stronger effect = lower value 0.999 | S. cerevisiae deletion strains, locus YOR080W, strain dia2, stronger effect = lower value 1.01 | S. cerevisiae deletion strains, locus YOR083W, strain WHI5, stronger effect = lower value 0.915 | S. cerevisiae deletion strains, locus YOR106W, strain vam3, stronger effect = lower value 0.95 | S. cerevisiae deletion strains, locus YOR136W, strain idh2, stronger effect = lower value 0.978 | S. cerevisiae deletion strains, locus YOR144C, strain elg1, stronger effect = lower value 0.987 | S. cerevisiae deletion strains, locus YOR184W, strain ser1, stronger effect = lower value 0.965 | S. cerevisiae deletion strains, locus YOR265W, strain rbl2, stronger effect = lower value 0.996 | S. cerevisiae deletion strains, locus YOR270C, strain vph1, stronger effect = lower value 0.973 | S. cerevisiae deletion strains, locus YOR290C, strain snf2, stronger effect = lower value 0.999 | S. cerevisiae deletion strains, locus YOR316C, strain cot1, stronger effect = lower value 0.983 | S. cerevisiae deletion strains, locus YPL051W, strain arl3, stronger effect = lower value 0.982 | S. cerevisiae deletion strains, locus YPL055C, strain LGE1, stronger effect = lower value 1.03 | S. cerevisiae deletion strains, locus YPL078C, strain atp4, stronger effect = lower value 1 | S. cerevisiae deletion strains, locus YPL106C, strain sse1, stronger effect = lower value 0.947 | S. cerevisiae deletion strains, locus YPL240C, strain hsp82, stronger effect = lower value 0.994 | S. cerevisiae deletion strains, locus YPL241C, strain CIN2, stronger effect = lower value 0.982 | S. cerevisiae deletion strains, locus YPR119W, strain clb2, stronger effect = lower value 0.979 | S. cerevisiae deletion strains, locus YPR141C, strain kar3, stronger effect = lower value 0.948 | S. cerevisiae deletion strains, locus YPR163C, strain tif3, stronger effect = lower value 0.984 | S. cerevisiae deletion strains, locus YPR167C, strain met16, stronger effect = lower value 0.987 | S. cerevisiae deletion strains, strain wtn01, stronger effect = lower value 0.987 | S. cerevisiae strains, strain wild type, stronger effect = lower value 1.01
